Source: PubChem
CYP2C9 act = CYP2C9 (human) activation | P11712 | recombinant CYP2C9, luciferin-H conversion, luminescence; active compounds read high; factor 1 = untreated enzyme, 0 = blocked | activation factor at 5 µM | actives 1.4% (n = 96,000) | AID 1024;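 active = activation factor of 2 or more for CYP2C9 at a 5 µM dose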;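 also: 0 = sulfaphenazole-blocked wells and 1 = vehicle-only wells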
CD11b adhes inh = blocks human CD11b/CD18 adhesion to fibrinogen. K562 CD11b/CD18 adhesion to fibrinogen, ATPlite luminescence; Mn2+ added to activate the integrin. inhibition, % at 10 µM. actives 0.54% (n = 93,000). AID 1497. P05107+P11215;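 active = primary inhibition of 50% or more at 10 µM, then 40% or more on retest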
Target sequence (P05107 whole entry, looked up, other chains not shown): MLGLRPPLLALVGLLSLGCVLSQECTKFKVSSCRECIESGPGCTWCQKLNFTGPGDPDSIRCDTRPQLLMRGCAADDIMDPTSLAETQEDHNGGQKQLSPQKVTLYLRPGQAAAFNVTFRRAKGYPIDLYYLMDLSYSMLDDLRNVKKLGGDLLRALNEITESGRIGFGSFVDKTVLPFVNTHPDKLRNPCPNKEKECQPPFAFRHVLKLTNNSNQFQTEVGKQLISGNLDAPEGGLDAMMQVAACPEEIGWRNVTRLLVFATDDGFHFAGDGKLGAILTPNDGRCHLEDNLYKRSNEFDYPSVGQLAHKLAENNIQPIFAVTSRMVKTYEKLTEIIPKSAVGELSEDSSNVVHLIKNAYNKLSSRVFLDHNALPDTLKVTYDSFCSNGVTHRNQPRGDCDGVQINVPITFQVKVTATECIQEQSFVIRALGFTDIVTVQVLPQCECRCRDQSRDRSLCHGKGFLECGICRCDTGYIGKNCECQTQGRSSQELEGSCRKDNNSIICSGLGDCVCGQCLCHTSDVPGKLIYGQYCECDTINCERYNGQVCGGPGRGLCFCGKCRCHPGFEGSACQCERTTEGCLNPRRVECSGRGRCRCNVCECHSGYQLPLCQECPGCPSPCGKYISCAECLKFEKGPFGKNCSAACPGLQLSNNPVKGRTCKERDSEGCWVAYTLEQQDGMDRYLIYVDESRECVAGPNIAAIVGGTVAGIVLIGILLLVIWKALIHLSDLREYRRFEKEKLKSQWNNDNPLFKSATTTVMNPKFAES
CYP2C19 activ = activators of human cytochrome P450 2C19. recombinant CYP2C19, luciferin-H EGE luminescence; active compounds read high; 0 = fully inhibited enzyme, 1 = untreated enzyme. activation factor at 5 µM. 96,000 tested, under 10 active;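 active = activation factor of at least 2 at 5 µM in the primary screen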;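 also: 0 = wells with 2.5 mM tranylcypromine and 1 = vehicle-only wells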
CYP2C9 inhib = blocks human cytochrome P450 2C9; actives 20% (n = 96,000); CYP2C9 Supersomes, luciferin-H conversion, luminescence; inhibition, % at 5 µM;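 active = blocking of liver enzyme CYP2C9 beyond about 50% at 5 µM, limit read from the data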
Mac1 fbg enh = enhancers of human CD11b/CD18 binding to fibrinogen. K562 CD11b/CD18 adhesion to fibrinogen, ATPlite luminescence. activation, % at 10 µM. actives 0.07% (n = 93,000);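 active = 10 µM primary screen giving 50% or more activity, confirmed by 40% or more on retest at that dose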
CYP2C19 inhib = human CYP2C19 inhibition. AID 778. CYP2C19 Supersomes, luciferin-H EGE luminescence, 30 min. actives 21% (n = 96,000). inhibition, % at 5 µM. P33261;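 active = CYP2C19 inhibition above a set limit at 5 µM in the primary screen, cut at about 50% in these data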;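 also: plate controls were negative control wells for no effect and 2.5 mM tranylcypromine positive control for full effect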
* hit, by the source's call; x = not tested or not shown. Shown are actives, neighbours in structure and some others; about 28% of the full set was active somewhere.

SMILES | CYP2C9 act | CD11b adhes inh | CYP2C19 activ | CYP2C9 inhib | Mac1 fbg enh | CYP2C19 inhib
O=C(CCNS(=O)(=O)c1ccc(Br)s1)NC1CCCC1 | 2.1* | 4 | 0.9 | -108 | 2 | 13
CCCCn1c(SCC(=O)N2CCOCC2)nnc1-c1cccs1 | 0.4 | x | 0.9 | 62* | x | 13
N/C(=N\OC(=O)C1CCCCC1)c1ccccn1 | 0.8 | x | 0.8 | 20 | x | 18
O=C(CCNS(=O)(=O)c1cccc2nsnc12)N1CC(=O)N(CCc2ccccc2)C(=O)C1 | 1 | 15 | 0.9 | 4 | -3 | 12
COC(=O)c1sccc1NC(=O)CN(C)NS(=O)(=O)c1ccc(F)cc1 | 0.1 | x | 0.8 | 91* | x | 17
Cc1cc(C)cc(OCc2nnc(SCC(=O)OC(C)C)o2)c1 | 1.3 | 3 | 0.4 | -26 | 0 | 60*
Cc1cccc(N(CC(=O)Nc2ccc(F)cc2)S(C)(=O)=O)c1 | 0.2 | -13 | 0 | 82* | -4 | 96*
CCC(=O)Nc1cccc(C(=O)/C=C/c2cc(Br)ccc2OC)c1 | 1.1 | 35 | 0.4 | -11 | -2 | 62*
Cc1ccccc1OC(C)C(=O)NC1CCCC1 (stereo unspecified) | 0.6 | 23 | 0.3 | 42 | 4 | 74*
CC(=O)Nc1nc(COc2ccc3ccccc3c2)cs1 | 1.1 | 30 | 0.6 | -13 | -1 | 37
CC(C)(C)C(=O)[C@H]1[C@H](c2ccccc2)[C@@]2(N=C(c3ccccc3)OC2=O)C2c3ccccc3C=NN21 (stereo partly specified) | 0.7 | x | 0.5 | 29 | x | 53*
CCOC(=O)Cc1cc(=O)n2[nH]c(C)c(-c3ccc(OC)cc3)c2n1 | 0.6 | 7 | 0.9 | 42 | 5 | 10
CS(=O)(=O)N1CCc2cc(C(=O)OCC(=O)c3ccccc3)ccc21 | 1.1 | -24 | 1.1 | -10 | -5 | -11
COC(=O)c1sccc1NC(=O)CN(C)NS(=O)(=O)c1ccc([N+](=O)[O-])cc1 | 0.9 | x | 1 | 12 | x | 2
CC(C)NC(=O)NC(=O)CSc1nnc(COc2ccccc2Cl)o1 | 0.7 | 0 | 0.9 | 28 | 0 | 14
CC(C)CCNC(=O)c1nnc(Cc2ccc(Cl)cc2)o1 | 1.9 | -10 | 0.9 | -89 | 0 | 12
O=S1(=O)c2cccc3cccc(c23)N1Cc1nnc(-c2ccccc2Br)o1 | 1.5 | 48 | 0.1 | -47 | -4 | 93*
O=C(Nc1ccccc1Sc1ccccc1)C1CCCO1 (stereo unspecified) | 0.8 | -11 | 0.3 | 25 | 0 | 69*
c1ccc(-n2c(-c3ccco3)nnc2-c2ccco2)cc1 | 0.8 | 4 | 1.1 | 16 | -2 | -15
CS(=O)(=O)N1CCC(C(=O)N2CCc3ccccc3C2)CC1 | 1.2 | -1 | 0.1 | -23 | -7 | 95*
Cc1ccc(-c2noc(CCC(=O)N(C)c3ccccc3C)n2)cc1 | 0.1 | 2 | 0.2 | 94* | -7 | 82*
CCC(C)(C)NC(=O)CN(C(=O)CCC(=O)Nc1ccccn1)c1ccc(F)c(Cl)c1 | 0.3 | 3 | 0.2 | 75* | 0 | 85*
COc1ccccc1N(CC(=O)NC(C)C)S(=O)(=O)c1cccs1 | x | -16 | x | x | 5 | x
COc1ccc(-c2nnc(SC(C)C(=O)Nc3cccc(Cl)c3)o2)cc1 (stereo unspecified) | 0.4 | 18 | 0.5 | 61* | -4 | 48
C#CCNc1cc(C)nc2ncnn12 | 1 | 1 | 1.1 | 0 | 1 | -7
SMILES | CYP2C9 act | CD11b adhes inh | CYP2C19 activ | CYP2C9 inhib | Mac1 fbg enh | CYP2C19 inhib
CCOC(=O)N1CCN(Cc2nc3c(c(=O)n(C)c(=O)n3C)n2Cc2ccc(F)cc2)CC1 | 1.2 | -3 | 1.1 | -23 | 4 | -7
CCCN(CCC)CC(O)COc1ccc([N+](=O)[O-])cc1 (stereo unspecified) | 0.9 | 4 | 0.9 | 11 | 2 | 11
O=S(=O)(NC1CCCC1)c1ccc(S(=O)(=O)N2CCCN(Cc3ccccc3)C2)cc1 | 0.1 | 4 | 0 | 95* | -4 | 98*
O=C1COc2ccc(C(=O)c3ccccc3C(=O)NCc3ccccc3)cc2N1 | 0.7 | -13 | 0.2 | 30 | 0 | 75*
O=C(C1CCN(S(=O)(=O)c2cccc3cccnc23)CC1)N1CCn2c1nc1ccccc12 | 1.4 | -10 | 0.6 | -39 | 1 | 40
CC(=O)Nc1c(-c2ccc(F)cc2)nc2ccccn12 | 1 | -7 | 1.1 | -2 | -1 | -14
COc1ccc(-c2noc(-c3ccccc3Cl)n2)cc1OC | 1 | -5 | 0.9 | -3 | -5 | 15
COc1ccc(NC2CC(=O)N(c3cccc(C)c3)C2=O)cc1 (stereo unspecified) | 0.9 | -13 | 0.4 | 13 | 0 | 60*
COc1ccc(CCNC(=O)Cn2c(=O)n(Cc3ccco3)c(=O)c3ccc(Cl)cc32)cc1OC | 0.6 | 26 | 0.6 | 42 | 0 | 35
Cc1ccccc1CS(=O)(=O)CCC(=O)NCCN1CCN(c2cccc(Cl)c2)CC1 | 0.8 | 15 | 0.8 | 25 | -5 | 21
C=CCn1c(SCc2nc3ccccc3[nH]2)nnc1-c1ccc(OC)cc1 | 0.8 | 5 | 0.2 | 22 | -2 | 81*
Cc1cc(C(=O)OC(C)C(=O)Nc2nc(-c3ccccc3)cs2)c(C)o1 (stereo unspecified) | 0 | 19 | 0.1 | 96* | 1 | 89*
CCNS(=O)(=O)c1ccc(S(=O)(=O)N(Cc2ccccn2)C2CCCCC2)cc1 | 1.3 | 3 | 0.8 | -31 | -2 | 22
O=C(Nc1ccc2c(c1)OCO2)C1COc2ccccc2O1 (stereo unspecified) | 0.9 | -4 | 0.3 | 7 | -2 | 70*
Cc1ccc(NC(=O)c2cc([N+](=O)[O-])ccc2NCc2cccnc2)cc1Cl | 0.1 | 3 | 0.2 | 92* | -2 | 85*
COc1cc2c(cc1OC)C(c1ccc(-c3cc(Cl)ccc3Cl)o1)=NCC2 | 0.1 | 15 | 0.3 | 89* | -6 | 73*
COc1ccccc1CNC(=O)c1ccc(-c2ccccc2)cc1 | x | -7 | x | x | -1 | x
COCCN(CC(=O)Nc1ccc(F)cc1)S(=O)(=O)c1ccc(S(=O)(=O)N2CCCC2)cc1 | 0.4 | 13 | 1 | 62* | -6 | 4
CCCCc1ccc(NC(=O)OC)cc1 | 0.4 | 7 | 0.5 | 65* | 0 | 49
O=C(CNc1ccc(Oc2ccccc2)cc1)N1CCOCC1 | 1.2 | x | 1.1 | -18 | 0 | -9
Cn1c(C(C#N)C(=O)c2ccco2)nc2ccccc21 (stereo unspecified) | 0.5 | -6 | 0.9 | 51* | -5 | 5
O=C(NCCc1ccccc1)c1ccc(Br)o1 | 1 | -9 | 0.5 | 1 | -3 | 51*
O=c1[nH]c2cccc(Cl)c2n(CCNc2ncc(C(F)(F)F)cc2Cl)c1=O | 0.6 | 12 | 0.4 | 36 | -2 | 61*
O=C(O)c1ccc2c(c1)N(Cc1ccccc1F)C(=O)c1ccccc1S2=O (stereo unspecified) | 0.8 | -7 | 1.1 | 22 | -1 | -6
O=c1c(S(=O)(=O)c2ccc(Cl)cc2)cn(Cc2ccccc2F)c2ccc(F)cc12 | x | 24 | x | x | -2 | x
O=C(C1CCCN1S(=O)(=O)c1cccc2cccnc12)N1CCn2c1nc1ccccc12 (stereo unspecified) | 0.4 | 2 | 1 | 58* | -4 | 0
